Screening data as filed in PubChem.
Shown are actives, neighbours in structure and some others; about 12% of the full set was active somewhere.
Pf growth 96h – inhibits malaria parasite growth, 96 h; P. falciparum luciferase reporter growth, 96 h; Potency, µM (doses to about 28.7 µM), without a hit: at the top dose activity change, negative = inhibition, hits mostly inhibitors; 6.9% of 320,000 active; AID 504834; note: % is set by controls: 0 for no effect and ±100 for the full control effect
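P. falciparum expressing integrated firefly luciferase, in erythrocytes at 2% hematocrit, 0.05% parasitemia, incubated with compounds 96 h at 37 C, 5% CO2. Growth inhibition read as loss of luminescence; two-generation exposure targets delayed-death apicoplast inhibitors.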
AMA1-RON2 inh – inhibitors of Plasmodium falciparum AMA1-RON2 interaction. AlphaScreen AMA1-biotinylated RON2 peptide binding. Potency, µM (titrated, usually from 58.2 µM), for inactives: at the highest dose activity change, negative = inhibition, usual class: inhibitors. 0.2% of 360,000 active;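 note: 0% = vehicle wells and -100% = peptide control; nearly all actives have a fitted effect of over 45% in size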
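AMA1 (3D7) with his tag at 25 nM final met compounds first, then biotinylated RON2 peptide at 25 nM; detection used donor plus acceptor beads, 10 µg/mL apiece, read by AlphaScreen after 30 min at room temperature.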
Pf growth 48h – inhibits P. falciparum growth in the first generation, 48 h; P. falciparum luciferase growth in erythrocytes, 48 h; Potency, µM (series often up to 28.7 µM), without a hit: at the highest dose activity change, negative = inhibition, usual class: inhibitors; 5.9% of 310,000 active; AID 504832; note: % is set by controls: 0 for no effect and ±100 for the full control effect
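In quantitative HTS format, infected erythrocytes bearing luciferase-reporter parasites were treated for a single generation at 37 C. Luminescence after adding detection reagent served as the growth measure.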
HCV inh – HCV inhibition; Huh7.5.1 HCVcc-Cre infection, luciferase reporter, 44 h; AID 651820; 3.4% of 340,000 active; Potency, µM (doses to about 41.8 µM), for the others: at the highest dose activity change, negative = inhibition, actives largely listed as inhibitors; note: % is set by controls: 0 for no effect and ±100 for the full control effect
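Cells (1,000/well) were plated 4 h before compound, then infected with HCVcc-Cre virus (~0.5 moi). After 44 h further culture, infection was read as luciferase luminescence following a 15 min substrate incubation at room temperature.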
NS1 inh – influenza NS1 inhibition | Potency, µM (top dose mostly 46.1 µM), for inactives: at the top dose activity, positive = more growth | 0.4% of 270,000 active; calls by dose curve; note: actives are rising curves; nearly all actives have a fitted effect of over 50% in size
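A cell-based growth assay was used: compounds that relieve NS1-induced slow growth of budding yeast raise OD600. Assay medium was yeast nitrogen base with ammonium sulphate and -URA supplement, pH 6.0, with 2% galactose.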
SARS PLP yeast – inhibitors of SARS-CoV papain-like protease in yeast | S. cerevisiae expressing SARS-CoV PLpro, growth rescue | Potency, µM (highest dose often 32.9 µM), for inactives: top-dose activity, positive = growth rescue, usual class: activators | 0.19% of 330,000 active; calls by dose curve; note: 0% is about no effect; nearly all actives have a fitted effect of over 55% in size
* marks the source's active call; other numbers are inactive results; ? = inconclusive; . = not tested or not shown; [ ] = remark or other dose. Unless noted, calls come from the whole dose curve; as a rule, active = well fitted curve in the direction sought with a large enough effect; inconclusive = small, poorly fitted or top-dose-only effect, or another doubt; inactive = no such curve, though single readings can be large; an effect the other way counts as inactive or inconclusive. Potency is the fitted concentration of half-maximal effect.

SMILES | Pf growth 96h | AMA1-RON2 inh | Pf growth 48h | HCV inh | NS1 inh | SARS PLP yeast
COc1ccc(C(C(=O)Nc2ccc3c(c2)OCO3)N(C)C(=O)Cc2c[nH]c3ccccc23)cc1 (stereo unspecified) | ? | ? | ? | ? | ? | -3.1%
CCN1CCN(CCNC(=O)c2ccc(/C=C3/Sc4ccccc4N(Cc4cccc(Cl)c4)C3=O)cc2)CC1 | ? | ? | ? | 11.2µM* | . | 2.6%
CSc1ncccc1C(=O)Nc1cc(Cl)ccc1N1CCOCC1 | . | -8.2%[11.6 µM] | . | ? | . | .
Nc1ccc2c(c1)Cc1c(F)cccc1-2 | . | -7.6% | . | ? | . | .
O=C(CN(C(=O)c1csnn1)c1ccccc1C(F)(F)F)NC1CCCCC1 | 0.5% | 1.8% | -4.1% | -5.9% | -8.4% | 0.5%
CC1CC2=C(NC(=S)NC2c2cccc(F)c2)/C(=C/c2cccc(F)c2)C1 (stereo unspecified) | 6.1% | 22.2% | ? | 10µM* | . | 0.8%
CCOc1ccc(-c2nnc(SCC(=O)N3CCNC3=O)o2)cc1 | -5.4% | 0.6% | 202.7% | -28.2% | . | 10.1%
CCCCC(=O)Nc1ccc(C(=O)c2ccccc2)cc1 | 31.7% | 20.9% | 25.5% | -13.8% | -6.2% | -1.6%
CC(C)(C)c1cc(C(F)(F)F)n2ncc(-c3ccccc3)c2n1 | ? | -14.0% | 36.4%[5.75 µM] | ? | . | 0.7%
COC(=O)[C@@H]1C[C@H]2CC[C@H](O)C[C@H]2N1Cc1ccccc1OC(=O)c1cccs1 | ? | 5.1% | 9.28µM* | 0.7%[8.37 µM] | ? | 0.9%
O=C(NCCCN1CCOCC1)c1cc(-c2ccc(Cl)c(Cl)c2)on1 | 335.6% | 0.9% | ? | 12.6µM* | -11.1% | 0.3%
c1ccc(Cn2c(SCCN3CCOCC3)nnc2-c2cccnc2)cc1 | 10.4µM* | -15.7% | . | -12.1% | -4.1% | -1.5%
O=C(NCCN1CCOCC1)c1ccc(/C=C2\Sc3ccccc3N(Cc3ccccc3F)C2=O)cc1 | ? | -22.9% | ? | ? | 16.6% | -1.5%
Cc1ccc(NC(=O)CN2CCN(C)CC2)cc1S(=O)(=O)N1CCOCC1 | ? | 83.5% | -6.4% | 5.5% | . | 0.0%
C#CC[N+]1(CC#Cc2cccc3ccccc23)CCOCC1 | -4.9% | 12.3% | 3.7µM* | 9.2% | -0.3% | 0.9%
Cc1ccc(NC2CCCN(C(=O)CN3C(=O)c4ccccc4C3=O)C2)cc1C (stereo unspecified) | 14.7µM* | -14.0% | ? | 13.8% | -4.7% | -5.2%
CCN1CCCC1CNC(=O)c1cn(C)c2ccc(S(=O)(=O)N3CCCCCC3)cc2c1=O (stereo unspecified) | -11.8% | 5.2% | -12.4% | ? | -2.1% | -0.2%
C=CCn1cc(C(=O)NCC2CCCO2)c(=O)c2cc(S(=O)(=O)N3CCCCCC3)ccc21 (stereo unspecified) | 3.6% | -4.0% | 11.7µM* | ? | 0.0% | -0.3%
COP(=O)(OC)c1ccc(NCc2cc(O)ccc2O)cc1 | . | -23.7% | . | 4.0% | . | .
O=C(NCC1COc2ccccc2O1)c1ccc(Cl)c(S(=O)(=O)N2CCOCC2)c1 (stereo unspecified) | 13.1µM* | 2.6% | ? | ? | . | 5.7%
Cc1cc(Nc2ccccc2)nc(-c2ccccc2O)n1 | . | 3.9% | 29.2% | 0.631µM* | -88.6% | -8.0%
CCN1CCN(CCNC(=O)c2ccc3c(c2)N(Cc2ccc(F)cc2)C(=O)/C(=C/c2ccccc2)S3)CC1 | 2.6% | ? | 6.57µM* | ? | . | -6.1%
Cc1cccc(C)c1NC(=O)Cn1nc(-c2ccc(Cl)s2)ccc1=O | -9.1% | -4.1% | 14.0% | ? | 6.3% | -4.8%
Cc1ccc(N2CC(NC(=O)C3CC3)CC2=O)cc1 (stereo unspecified) | -0.9% | 12.7% | 5.1% | 6.2% | . | -0.5%
O=[n+]1cc(-c2ccccc2)n([O-])c2c1CCCCC2 | 14.7µM* | 8.1% | 24.2% | -2.8% | 5.3% | 1.6%
COCCn1c(C(C)C)nc2ccccc21 | 13.3% | -0.3% | 19.9% | 8.3% | -2.3% | -2.0%
